Experimental data: PubChem BioAssay (NCI)
About 83,000 compounds went through this panel and 20% of them were active in at least one assay; those are over-represented in the sample as a whole.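 Single-concentration screen, 48 h exposure, 96-well plates. Endpoint: percent growth. Below 10 = active.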 Values without a mark were called inactive. Activity calls are given as the source filed them.

Assays:
Assay in all cases: NCI-60 one-dose screen, 48 h (100 = growth as untreated, 0 = no growth, -100 = all killed)
SK-MEL-2 melanoma = conditions: 10 µM unless noted
EKVX NSCLC = conditions: 10 µM unless noted
SN12C renal = conditions: 10 µM unless noted
UO-31 renal = conditions: 10 µM unless noted
TK-10 renal = conditions: 10 µM unless noted
ACHN renal = conditions: 10 µM unless noted
A498 renal = conditions: 10 µM
HL-60(TB) leukemia = conditions: 10 µM unless noted
CCRF-CEM leukemia = conditions: 10 µM unless noted
MOLT-4 leukemia = conditions: 10 µM unless noted
SR leukemia = conditions: 10 µM unless noted
RPMI-8226 leukemia = conditions: 10 µM unless noted
OVCAR-8 ovarian = conditions: 10 µM unless noted
OVCAR-5 ovarian = conditions: 10 µM unless noted
OVCAR-4 ovarian = conditions: 10 µM unless noted
SK-OV-3 ovarian = conditions: 10 µM unless noted
IGROV1 ovarian = conditions: 10 µM unless noted
OVCAR-3 ovarian = conditions: 10 µM unless noted
HS 578T breast = conditions: 10 µM unless noted

Row | Structure (SMILES) | growth (SK-MEL-2 melanoma) | growth (EKVX NSCLC) | growth (SN12C renal) | growth (UO-31 renal) | growth (TK-10 renal) | growth (ACHN renal) | growth (A498 renal) | growth (HL-60(TB) leukemia) | growth (CCRF-CEM leukemia) | growth (MOLT-4 leukemia) | growth (SR leukemia) | growth (RPMI-8226 leukemia) | growth (OVCAR-8 ovarian) | growth (OVCAR-5 ovarian) | growth (OVCAR-4 ovarian) | growth (SK-OV-3 ovarian) | growth (IGROV1 ovarian) | growth (OVCAR-3 ovarian) | growth (HS 578T breast)
1 | COC(=O)C12CC(NC(=O)c3csc([C@@H](C[C@H](C(C)C)N(C)C(=O)[C@@H](NC(=O)[C@H]4CCCCN4C)C4CC4)OC(C)=O)n3)(C1)C2 | 34.7% | 59.8% | 37.9% | 48.5% | 39.2% | 33.6% | -5.31% (active) | -44% (active) | 17.2% | 15.9% | 17.5% | 22.9% | 19.3% | 35.7% | 43.5% | 3% (active) | 29.5% | -25.2% (active) | 33.1%
2 | COC(=O)[C@@H](C)C[C@H](Cc1ccccc1)NC(=O)c1csc([C@@H](C[C@H](C(C)C)N(C)C(=O)[C@@H](NC(=O)CN(C)C)C2CC2)OC(C)=O)n1 | 11.6% | 46.3% | 46.8% | 41.6% | 45.5% | 25.3% | 0.468% (active) | -27% (active) | 10.3% | 16.6% | 3.74% (active) | 34.3% | 20.1% |  | 54.4% | 42.2% | 28.4% | 1.63% (active) | 32.3%
3 | COC(=O)[C@@H](C)C[C@H](Cc1ccc(F)cc1)NC(=O)c1csc([C@@H](C[C@H](C(C)C)N(C)C(=O)[C@@H](NC(=O)[C@H]2CCCCN2C)C(C)C)OC(C)=O)n1 | 37.7% | 48.7% | 26.6% | 47% | 50.2% | 22.1% | -3.94% (active) | -37.5% (active) | 12.3% | 18.3% | 14.9% |  | 30% | 53.7% | 49.2% | 21.4% | 25.3% | -27.4% (active) | 34%
4 | CC12CCC=CC1CCC1C2CCC2(C)C(c3ccc(=O)oc3)CCC12O (stereo unspecified) | -34.4% (active) | -90.1% (active) | -18.8% (active) | -94.5% (active) | -69.8% (active) | -89.9% (active) | -19.9% (active) | -28% (active) | -16.6% (active) | -16.7% (active) | -4.41% (active) | -14.1% (active) | -51.4% (active) |  | -52.8% (active) | -11% (active) | -12.3% (active) | -74.5% (active) | -14.8% (active)
5 | CCOC(=O)C(Cc1ccc(N(CCCl)CCCl)cc1)NC(=O)C(CC(C)C)NC(C)=O (stereo unspecified) | -2.13% (active) | 114% | 25.4% | -48.7% (active) | 21.3% | 8.89% (active) | 86.5% | 13.1% | 12.3% | 6.43% (active) | -13.9% (active) |  | 32.6% | 36.8% | -16.2% (active) | 53.3% | 22.5% | -34.4% (active) | 108%
6 | Cc1c2cc(Cl)c3ccccc3c2c[n+]2ccccc12 | -16.6% (active) | 43.2% | -19.4% (active) | 62% | 93.3% | 92.2% | 90.2% | 62.3% | 35.5% | 1.48% (active) | -11.7% (active) |  | -1.69% (active) | 77.6% | 30.3% | 66.6% | 19.9% | 4.55% (active) | -33.2% (active)
7 | Cc1ccc(C(=O)NCCCOc2ccc(N3C(N)=NC(N)=NC3(C)C)cc2Cl)cc1S(=O)(=O)F | 70.1% | 79.3% | 35.2% | 105% | 103% | 110% | 118% | 30.2% | 55.1% | 119% | 21.4% |  | 77.2% | 51.6% | 111% | 101% | -28.2% (active) | 121% | 
8 | COc1cc2c(=O)n(C3CCCCCCC3)c3c4cc[nH]c4ncc3c2cc1OC | 78.7% | 71.6% | 49.8% | 22.5% | 30.8% | 40.9% | 4.93% (active) | 57.6% | 44.9% | 40.6% | 17.4% |  | 43.7% | 79.3% | -9.58% (active) | 36.5% | 48.4% | 36.8% | 
9 | CC(=O)O[C@H](C[C@H](C(C)C)N(C)C(=O)[C@@H](NC(=O)[C@H]1CCCCN1C)C(C)C)c1cccc(C(=O)N[C@@H](Cc2ccccc2)C[C@H](C)C(=O)O)n1 | 30.4% | 37.3% | 22% | 39.4% | 69% | 35.3% | -13.2% (active) | -38.1% (active) | 5.5% (active) | 9.11% (active) | 6.32% (active) | 19.7% | 1.57% (active) | 32.5% | 41.9% |  | 24% | -50.3% (active) | 9.57% (active)
10 | Fc1ccc2c(c1)c(-c1nc(-c3c[nH]c4ncccc34)cs1)cn2CCCCN1CCCCC1 | -76.7% (active) | 23.3% | -84.4% (active) | -86.9% (active) | -86.1% (active) | -97.4% (active) | 63.2% | -70% (active) | -61.4% (active) | -67.7% (active) | -60.2% (active) | -49.6% (active) |  | -68.2% (active) | -23.8% (active) | -72.6% (active) | -60.5% (active) | -84.3% (active) | -28.6% (active)
11 | CN1CCC(c2c[nH]c3ccccc23)C1 (stereo unspecified) | 87.5% | 98.1% | 124% | 69.1% | 154% | 96.2% | 113% | 104% | 98.7% | 105% | 96.6% | 79.7% | 96.4% | 77% | 107% | 99.4% |  | 103% | 113%
12 | CCCC[C@H](NC(=O)[C@H]1CCCN1C)C(=O)N(C)[C@H](C[C@@H](OC(C)=O)c1nc(C(=O)N[C@@H](Cc2ccccc2)C[C@H](C)C(=O)OCC)cs1)C(C)C | 52% | 41.3% | 23.6% | 40.2% | 16.4% | 17.5% | -11.7% (active) | -28.7% (active) | 11.1% | 14.5% | 6.28% (active) | 16.6% | 20% |  | 66.5% | 17.2% | 29.7% | 8.32% (active) | 12.6%
13 | c1ccc(COc2ccc3[nH]cc(CCN(Cc4ccccc4)Cc4ccccc4)c3c2)cc1 | 93.6% | 82.8% | 86.3% | 60.3% | 109% | 97.1% | 105% | 91.8% | 73.8% | 70.7% | 69.5% | 74.9% | 98.1% |  | 95.4% | 91.2% | 90.7% | 96.7% | 
14 | COC(=O)[C@@H](C)C[C@H](Cc1ccccc1)NC(=O)c1cccc([C@@H](C[C@H](C(C)C)N(C)C(=O)[C@@H](NC(=O)[C@H]2CCCCN2C)C(C)C)OC(C)=O)n1 | 26.4% | 34.3% | 17.1% | 41.8% | 58.7% | 30.4% | -0.869% (active) |  | 7.41% (active) | 11.5% | 8.11% (active) | 22.4% | 11.4% | 35.6% | 38.9% | 28.7% | 26.8% | -31.3% (active) | 26.3%
15 | CCCCN1CCCC[C@@H]1C(=O)N[C@H](C(=O)N(C)[C@H](C[C@@H](OC(C)=O)c1nc(C(=O)NC2CCC(C(=O)OC)CC2)cs1)C(C)C)C(C)C (stereo partly specified) | 35.5% | 34.8% | 46.3% | 52.8% | 55.6% | 54.8% | 22.3% | -30.4% (active) | 5.58% (active) | 19.2% | 20.4% |  | 24.6% | 57% |  |  | 39.5% | -29.5% (active) | 14.5%
